This is part of a sample that, as a whole, favours compounds with a hit. Of some 83,000 tested, about 20% had one in any assay.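 96-well plates, one dose, 48 hours. Percent growth reported; active if below 10.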 Values without a mark were called inactive. Activity calls are given as the source filed them.
How the values were obtained:
Assay in all cases: NCI-60 one-dose screen, 48 h (100 = growth as untreated, 0 = no growth, -100 = all killed)
Details in all cases: 10 µM unless noted
SK-MEL-2 melanoma = test system: SK-MEL-2 melanoma
EKVX NSCLC = test system: EKVX NSCLC
SN12C renal = test system: SN12C renal
UO-31 renal = test system: UO-31 renal
TK-10 renal = test system: TK-10 renal
ACHN renal = test system: ACHN renal
CAKI-1 renal = test system: CAKI-1 renal
A498 renal = test system: A498 renal
CCRF-CEM leukemia = test system: CCRF-CEM leukemia
MOLT-4 leukemia = test system: MOLT-4 leukemia
SR leukemia = test system: SR leukemia
RPMI-8226 leukemia = test system: RPMI-8226 leukemia
OVCAR-8 ovarian = test system: OVCAR-8 ovarian
OVCAR-5 ovarian = test system: OVCAR-5 ovarian
OVCAR-4 ovarian = test system: OVCAR-4 ovarian
SK-OV-3 ovarian = test system: SK-OV-3 ovarian
IGROV1 ovarian = test system: IGROV1 ovarian
OVCAR-3 ovarian = test system: OVCAR-3 ovarian
HS 578T breast = test system: HS 578T breast
NCI/ADR-RES ovarian = test system: NCI/ADR-RES ovarian

| Structure (SMILES) | growth (SK-MEL-2 melanoma) | growth (EKVX NSCLC) | growth (SN12C renal) | growth (UO-31 renal) | growth (TK-10 renal) | growth (ACHN renal) | growth (CAKI-1 renal) | growth (A498 renal) | growth (CCRF-CEM leukemia) | growth (MOLT-4 leukemia) [%] | growth (SR leukemia) | growth (RPMI-8226 leukemia) | growth (OVCAR-8 ovarian) | growth (OVCAR-5 ovarian) | growth (OVCAR-4 ovarian) | growth (SK-OV-3 ovarian) | growth (IGROV1 ovarian) | growth (OVCAR-3 ovarian) | growth (HS 578T breast) | growth (NCI/ADR-RES ovarian) |
| --- | --- | --- | --- | --- | --- | --- | --- | --- | --- | --- | --- | --- | --- | --- | --- | --- | --- | --- | --- | --- |
| Cn1cc(-c2ccc(-c3cn(C)c4ccc(Cl)cc34)[nH]2)c2cc(Cl)ccc21 | -18.9% (active) | -89.2% (active) | 7.64% (active) | -93.1% (active) | -28.7% (active) | -100% (active) | 4.42% (active) | 48.6% | -12.9% (active) | 19.1 | -13% (active) | 7.74% (active) | -5.8% (active) | -14.1% (active) | -57.7% (active) | -53.5% (active) | -45.9% (active) | -84% (active) | -28.6% (active) | -22.5% (active) |
| COc1ccc(C(=S)N2CCN(c3ccc(Cl)cc3)CC2)cc1 | 97.7% | 130% | 85.4% | 81.9% | 101% | 94.8% | 105% | 107% | 90.3% | 76.8 | 90.5% | 94% | 98.2% | 93.8% | 102% | 98.5% | 109% | 114% | 105% | 97.6% |
| Cc1ccc2c(-c3nnc(N)s3)cc(=O)oc2c1C | 110% | 97.3% | 99.8% | 80.2% | 102% | 103% | 94.1% | 85.1% | 39.2% | 102 | 110% | 91.2% | 96.1% | 114% | 100% | 109% | 98.5% | 110% | 95.6% | 102% |
| CC1=C2[C@@H](CC1)[C@]1(C)O[C@@](c3ccccc3)(C[C@H]1OC(=O)CO)[C@H]2OC(=O)/C=C/c1ccccc1 | 91.9% | 83.4% | 41.4% | -8.71% (active) | 111% | 2.46% (active) | 72.2% | -78.1% (active) | 77.5% | 70.8 | 68.8% | 77.7% | 10.3% | 108% | 5.56% (active) | 119% | 108% | 97.6% | -10.2% (active) | 2.86% (active) |
| [2H]C([2H])([2H])Oc1ccc(F)cc1/C=C/C(=O)/C=C(O)/C=C/c1cc(F)ccc1OC([2H])([2H])[2H] | 98.2% | 107% | 90.7% | 91.5% | 121% | 106% | 93.6% | 99.4% | 86.9% | 75.1 | 69.4% | 90% | 88.8% | 111% | 84.3% | 104% | 105% | 95.6% | 104% | 89.9% |
| Cc1cc(Nc2ccc(C(=O)N3CCCC3)cc2)nc(NCCCNc2ccnc3cc(Cl)ccc23)n1 | 99.5% | 101% | 85% | 86.7% | 106% | 99% | 99.1% | 95.2% | 65.3% | 36.9 | 19.1% | 74.8% | 108% | 103% | 70% | 101% | 76.2% | 90.3% | 92.3% | 99.8% |
| O=C1NC(=O)/C(=C/c2c(-c3ccccc3)nc3sc(COc4ccccc4)nn23)S1 | 92.1% | 91.9% | 102% | 84.7% | 108% | 98.3% | 98% | 78.7% | 98.3% | 96.1 | 90.2% | 84.4% | 105% | 115% | 93.4% | 105% | 112% | 110% | 105% | 100% |

— PubChem BioAssay (NCI)
